# Assay outcomes: PubChem BioAssay, several laboratories
# Calb FLC – C. albicans growth modulation with fluconazole; C. albicans CaCi-2 (fluconazole-resistant clinical isolate) + fluconazole, Alamar Blue growth, 48 h; growth inhibition, % (test concentration not listed); 300,000 compounds, 0.57% hits;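 active = growth inhibition above about 58% in most replicates, limit read from the data, passing the limit was not always enough; inconclusive = exactly half the replicates above a set limit; inactive = most replicates below a set limit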;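 also: all wells also contain fluconazole at 8 µg/ml as a sub-toxic cotreatment; 0% = median of DMSO wells and 100% = median of geldanamycin control wells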
# ATG4B inh – inhibitors of human ATG4B cysteine protease. ATG4B cleavage of LC3-PLA2, NBD-HPC fluorescence, 1 h. inhibition, % at 8.33 µM. 340,000 compounds, 0.51% hits. AID 504462; in the data active = inhibition above about 40%
# FAS-TE inh – FAS thioesterase (human) inhibition. P49327. recombinant FAS-TE, OMFH fluorogenic substrate, fluorescence endpoint. inhibition, % at 15 µM. 360,000 compounds, 0.67% hits;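 active = compounds whose normalised, plate-corrected inhibition of enzyme fluorescence in the single-dose primary screen is 50% or more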;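 also: 0% = DMSO with enzyme and 100% = substrate without enzyme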
# NadD block – inhibitors of Staphylococcus aureus NadD. purified NadD enzyme, colorimetric absorbance read-out. inhibition, % at 20 µM. 360,000 compounds, 0.78% hits. AID 602399; in the data active = inhibition above about 26%
# Mot1-301 SUMO – inhibitors of SUMOylation pathway: yeast Mot1-301 growth rescue | S. cerevisiae Mot1-301 growth rescue, ATP luminescence, 38.5C; percent above DMSO median, 100 means doubled | growth rescue, % at 18.8 µM | 320,000 compounds, 1% hits;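 active = every valid replicate shows activation above 250% relative to neutral control wells; inactive = the rest, any valid replicate at or below 250%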;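 also: OY570 slx delta 5 strain wells were the positive control but not used for scaling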
# Starred values were filed as active, the others as inactive; ? = inconclusive; . = not tested or not shown; + = active, no number. The list is not random: actives were taken first. Their share in the collection is about 3.1%.
SMILES,Calb FLC,ATG4B inh,FAS-TE inh,NadD block,Mot1-301 SUMO
CC1=NN(C(N)=S)C(=O)C1N=Nc1cccc2ccccc12 (configuration not stated),108*,.,.,.,-23
CCCCCCc1cc2cc(C(=O)Nc3ccccc3)c(=O)oc2cc1O,-2,-3,-16,8,-5
COc1ccc(OCC(=O)N2CCN(S(=O)(=O)c3ccc4c(c3)OCCO4)CC2)cc1,.,.,4,-7,.
COc1ccc(C2C(C#N)=C(N)OC3=C2C(=O)CC(C)(C)C3)cc1OC (configuration not stated),?,-6,-5,5,-4
Clc1cccc(-c2ccc(C3Nc4cccc5cccc(c45)N3)o2)c1,.,-13,22,52*,139
Oc1ccccc1N=Nc1nc(-c2ccccc2)c(-c2ccccc2)[nH]1,1,13,29,35*,120
COc1cccc(/C=N/NC(=O)c2cc(-c3cccn3C)n[nH]2)c1O,103*,30,-2,3,-12
Cn1c(=O)c(C(=O)NCCCc2ccccc2)c(O)c2ccccc21,2,2,14,-2,212
COc1cc(C(=O)Nc2ccc(NC(=O)c3ccccc3Cl)nc2)cc(OC)c1OC,0,7,-1,-4,-1
COc1cc(/C=C(\NC(=O)c2ccccc2)C(=O)N2CC3CC(C2)c2cccc(=O)n2C3)cc(OC)c1OC (configuration not stated),4,-5,-4,-1,+
CN(C)c1ccc(N=Cc2nc(-c3ccccc3)oc2O)cc1,6,-14,-92,-3,26
Cc1cc(C)n(-c2nc3ccccc3c(=O)n2OCC#N)n1,81*,0,-6,-4,-18
O=C(COC(=O)c1n[nH]c2ccccc12)Nc1ccccc1F,.,3,-12,-3,34
[O-][n+]1ccccc1/C=C/c1ccccc1,1,-7,-3,2,160
Cc1ccc(-c2cc(C(=O)NCCCn3ccnc3)c3cc(Br)ccc3n2)o1,.,-10,-20,49*,9
CC[n+]1c(/C=C2\Sc3ccccc3N2C)ccc2cccc(C)c21,102*,16,-23,13,.
COc1cccc(-c2ccc(NC(=O)C3CCCN(Cc4ccc(CO)o4)C3)cc2)c1 (configuration not stated),-10,-6,0,-4,72
CC(C)(C)c1ccc(-n2nc(C#N)c(Cl)cc2=O)cc1,86*,1,46,-3,.
O=Cc1ccc(OCCOc2ccc([N+](=O)[O-])cc2)cc1,6,-11,12,-5,6
Cc1ccc(Nc2nc(Cl)nc(NC(C)(C)C)n2)cc1,94*,4,16,-8,252
Cc1ccc(C(C)C)cc1NC(=O)Nc1ccc([N+](=O)[O-])cc1,-6,6,40,-8,38
Cc1ccc(S(=O)(=O)NN2C(=O)/C(=C/c3cccc(F)c3)SC2=S)cc1,-5,17,19,10,38
O=C(Nc1nnc(-c2ccco2)o1)c1ccc(Cl)cc1,102*,-7,-3,0,-30
O=C(CN1C(=O)/C(=C/c2cccc(Br)c2)SC1=S)Nc1cccnc1,8,0,29,24,185
CC(C)(C)OC(=O)NCCc1nnc(SCc2ccccc2Cl)o1,5,3,6,-5,-14
SMILES,Calb FLC,ATG4B inh,FAS-TE inh,NadD block,Mot1-301 SUMO
Cc1ccc(C(=O)C[n+]2cc(-c3ccc(C)cc3)n3c2CCCCC3)cc1,88*,4,-5,1,-13
O=C1Nc2cc(C(=O)NCCCN3CCCC3)ccc2S/C1=C/c1ccccc1F,16,11,-5,4,-15
CN(C(=O)COC(=O)CNC(=O)c1sc2ccccc2c1Cl)c1ccccc1,-1,-18,-5,0,-2
CCOc1cc(C=O)cc(N=Nc2cccc([N+](=O)[O-])c2)c1O,104*,0,15,-2,2
Cc1cc(OCC(=O)NC2CC(C)(C)NC(C)(C)C2)c2c(C)c(C)c(=O)oc2c1,-5,6,-10,-8,337
O=C(NCCc1ccc(F)cc1)C1CCCCC1,10,3,-7,-6,-8
Cc1nn(-c2ccccc2)c(C)c1C(=O)OC/C(O)=C(\C#N)c1nc2ccccc2[nH]1,82*,-2,-1,29,-27
N=C1/C(=C\c2ccc(SCc3ccccc3)o2)C(=O)N=C2SC=NN12,78*,9,-3,8,121
CC(C)c1ccc(NC2=CC(=O)CC(C)(C)C2)cc1,-1,-4,0,-8,-4
COc1ccc(N2C(=O)C(Cl)=C(Oc3cccc(OC)c3)C2=O)cc1,.,5,52*,-11,7
CC(C)[C@@]1(c2ccc(Cl)cc2)ON(c2ccccc2C(F)(F)F)C1=O,.,.,.,.,-1
CCOC(=O)CSc1nc(C)cc(C)c1C#N,-11,9,-2,-6,4
CCCc1nnc(NS(=O)(=O)c2ccc(OC)cc2)s1,-8,-7,-6,3,774*
CCCC(=O)Nc1ccc2c(c1)c1ccccc1n2CC,11,0,5,-6,15
COc1cccc(CNC(=O)CCS(=O)(=O)c2cccc3nsnc23)c1,17,-7,-4,4,-5
O=C(NCC1CCCO1)C(c1ccc(F)cc1)N(Cc1ccc(F)cc1)C(=O)Cn1nnc(-c2cccs2)n1 (configuration not stated),104*,-12,2,3,-2
O=C(O)CN1C(=O)/C(=C\c2cc(Br)ccc2OCc2ccc(F)cc2)SC1=S,2,22,22,9,2
CCOC1=C2CN(S(=O)(=O)c3ccc(C)cc3)[C@H](c3ccccc3)C[C@@H]2N(S(=O)(=O)c2ccc(Br)cc2)[C@H](c2ccccc2)C1,.,.,21,14,.
CCC(CC)=NNc1cccc([N+](=O)[O-])c1,-9,-7,-1,2,0
C=CCNC(=S)N1CCC(C(=O)c2ccc(Cl)cc2)CC1,5,0,4,4,10
COc1ccc(NC(=O)N(C)C[C@H]2Oc3c(NC(=O)Nc4ccc(C(F)(F)F)cc4)cccc3C(=O)N([C@H](C)CO)C[C@@H]2C)cc1,.,-10,62*,0,-6
Oc1c(C(Nc2nc3ccccc3s2)c2ccco2)ccc2cccnc12 (configuration not stated),?,10,8,35*,-2
CCOC(=O)C1(CC2CC2)CCN(Cc2cnc(-c3ccccc3C)nc2)CC1,-8,-1,5,0,946*
